# Source: article PMC4336329 (PLoS ONE, 2015)
# Hit rate of the full screen: of about 310,000 compounds, about 2,200 (0.71%) showed an effect of 50% or more. Effects have a minus sign here. This excerpt belongs to a sample that is enriched for strong results.
# Target: human ether-à-go-go-related gene (hERG) potassium channel (human, UniProt Q12809)
# Assay: primary screen, population patch clamp on CHO cells stably expressing hERG; higher = less effect of the substance
# human ether-à-go-go-related gene (hERG) potassium channel, sequence (Q12809 whole entry, looked up): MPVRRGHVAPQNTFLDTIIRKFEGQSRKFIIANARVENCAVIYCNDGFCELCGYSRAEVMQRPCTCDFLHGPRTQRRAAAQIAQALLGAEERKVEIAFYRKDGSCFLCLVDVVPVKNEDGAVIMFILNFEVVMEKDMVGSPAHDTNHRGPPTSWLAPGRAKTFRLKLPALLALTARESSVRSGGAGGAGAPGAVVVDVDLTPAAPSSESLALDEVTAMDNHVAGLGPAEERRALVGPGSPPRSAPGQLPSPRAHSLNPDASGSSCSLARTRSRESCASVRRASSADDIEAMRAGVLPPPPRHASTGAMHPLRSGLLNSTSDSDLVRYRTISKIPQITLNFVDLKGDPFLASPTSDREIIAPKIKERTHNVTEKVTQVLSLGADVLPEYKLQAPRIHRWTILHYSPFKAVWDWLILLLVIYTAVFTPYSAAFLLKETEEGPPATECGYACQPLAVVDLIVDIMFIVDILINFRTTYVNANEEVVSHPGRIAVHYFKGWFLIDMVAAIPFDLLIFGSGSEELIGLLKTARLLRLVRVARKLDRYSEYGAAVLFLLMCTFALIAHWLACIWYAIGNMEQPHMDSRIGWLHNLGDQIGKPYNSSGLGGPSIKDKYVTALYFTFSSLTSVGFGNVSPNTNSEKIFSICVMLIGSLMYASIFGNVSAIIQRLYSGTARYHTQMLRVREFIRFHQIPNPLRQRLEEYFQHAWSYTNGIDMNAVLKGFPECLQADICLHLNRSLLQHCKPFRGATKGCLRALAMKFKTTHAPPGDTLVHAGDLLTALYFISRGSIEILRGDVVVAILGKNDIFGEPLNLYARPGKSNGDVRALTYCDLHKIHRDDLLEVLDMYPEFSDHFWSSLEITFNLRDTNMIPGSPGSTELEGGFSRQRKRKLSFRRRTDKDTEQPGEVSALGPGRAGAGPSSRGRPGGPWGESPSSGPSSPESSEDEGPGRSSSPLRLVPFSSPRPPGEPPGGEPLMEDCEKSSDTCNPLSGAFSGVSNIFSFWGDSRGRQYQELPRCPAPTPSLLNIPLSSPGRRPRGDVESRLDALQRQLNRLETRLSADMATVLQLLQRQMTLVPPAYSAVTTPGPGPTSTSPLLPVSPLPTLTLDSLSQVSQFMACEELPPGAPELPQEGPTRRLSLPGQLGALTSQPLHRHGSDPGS
row,Compound,"hERG current change (%, negative = inhibition) at 1uM"
1,Cc1cc(Cl)ccc1OCC(=O)NNC(=O)CCOc1ccccc1,-0.757%
2,Cc1cc(C)c[n+](CC(=O)c2c(C)cc(C)c([N+](=O)[O-])c2C)c1.[Br-],-52.7%
3,COc1cccc(NC(=O)NCCN2CCCCC2)c1,4.59%
4,FCCCOc1ccc(/C=N/OCc2ccc(Cl)cc2Cl)cc1,9.53%
5,O=C(CN1CCN(Cc2ccccc2)CC1)Nc1ccc([N+](=O)[O-])cc1C(=O)Nc1ccccc1F,-56.8%
6,CC(NC(=O)C1CCC1)c1ccc2c(c1)OCO2 (stereo not drawn),-3.43%
7,CC(C)Sc1nnc(-c2ccc(S(=O)(=O)N3CCOCC3)cc2)n1C,7.81%
8,Cc1ccc(C(=O)C2CCN(CC(=O)N3CCN(c4ccc(F)cc4)CC3)CC2)cc1,-66.5%
9,COc1ccccc1N1CCN(C(=O)CCN2C(=O)c3cccc4cccc(c34)C2=O)CC1,9.15%
10,Cc1ccc(C)c(S(=O)(=O)NCC(=O)NCc2ccco2)c1,4.55%
11,COc1ccc(CNS(=O)(=O)c2ccc3c(c2)CCN3C(=O)C2CC2)cc1,5.86%
12,CC1CCCN(C(=O)CN2CCC(c3nc4ccc(Cl)cc4[nH]3)CC2)C1 (stereo not drawn),-35.9%
13,CCNC(=S)N1CCc2ccccc2C1,9.59%
14,CCOc1ccccc1OCC(=O)Nc1ccc(S(=O)(=O)Nc2nc(C)cc(C)n2)cc1,0.94%
15,Cc1cc(N2CCN(c3ccc(C(F)(F)F)cc3[N+](=O)[O-])CC2)c2ccccc2n1,-64.2%
16,COc1ccccc1C(=O)Nc1ccnn1C1CCN(Cc2cn(C)c3ccccc23)CC1,-74.9%
17,COC(=O)c1ccc2nc(NC(=O)CN3C(=O)CCC3=O)sc2c1,14.3%
18,COC(=O)C1=C(C)Nc2nc3ccccc3n2C1c1ccccc1F (stereo not drawn),8.31%
19,Fc1ccccc1N1CCN(CCCc2ccccc2)CC1,-18.4%
20,CN1CCN(CCNC(=O)Nc2ccc([N+](=O)[O-])cc2)CC1,10.7%
21,CCN(CC(=O)Nc1ccc(NC(C)=O)cc1)C(=O)c1cc2c(s1)CCCCC2,2.11%
22,COc1ccc(C(=O)NC2CCC(O)CC2)cc1S(=O)(=O)NCc1ccc(Cl)cc1 (stereo not drawn),-0.258%
23,O=C(NCc1ccco1)C1CCCN(S(=O)(=O)c2ccc(-n3cnnn3)cc2)C1 (stereo not drawn),-26.8%

row,Compound,"hERG current change (%, negative = inhibition) at 1uM"
1,CCN(CC(=O)NCc1ccc(Cl)cc1)C(=O)/C=C/c1cc(OC)c(OC)c(OC)c1,11.2%
2,O=C1CC2(CCN(C(=O)c3cccc(F)c3)CC2)Oc2ccccc21,-32.6%
3,Cc1cccn2c(=O)c3cc(S(=O)(=O)c4ccc(Br)cc4)c(=N)n(C4CCCCC4)c3nc12,26%
4,O=C(NCC1CCN(Cc2ccccc2Cl)CC1)Nc1ccccc1F,-6.32%
5,Cc1ccc2cc(CNCCc3ccccc3C)c(=O)[nH]c2c1,-42.9%
6,Cc1sc2ncn(CC(=O)NCCCC(=O)N3CCC4(CC3)OCCO4)c(=O)c2c1C,10.7%
7,COc1cccc(OC)c1C(=O)Nc1ccnn1C,-75.9%
8,OCCCNc1nc(-c2ccccc2)c2cc(Cl)ccc2n1,5.65%
9,CCCNc1c(NS(=O)(=O)c2ccc(C(C)(C)C)cc2)c(=O)oc2ccccc12,9.75%
10,COc1ccccc1NC(=O)c1ccc(S(=O)(=O)NCc2ccco2)cc1,13.8%
11,Cl.O=C(CN1CCCC1)NCc1ccccc1,13.4%
12,Cc1ccc(S(=O)(=O)NCCC(=O)NC(C)CCc2ccccc2)cc1 (stereo not drawn),-10.7%
13,CSc1ccccc1C(=O)N1CCC2(CC1)CC(=O)c1ccccc1O2,-27.2%
14,Cc1ccc2nc3c(cc(C(=O)NC4CCCCC4)c(=N)n3C3CCCCC3)c(=O)n2c1,-72.7%
15,OCC1(CCc2ccccc2)CCCN(C/C=C/c2ccccc2)C1 (stereo not drawn),-53.6%
16,O=C(N/N=C/c1cc([N+](=O)[O-])cc([N+](=O)[O-])c1O)C(O)(c1ccccc1)c1ccccc1,0.978%
17,O=C(CCC(=O)N1CCOc2ccc(Cl)cc21)NCCCN1CCOCC1,12.5%
18,O=C1C2CCCCN2C(=O)N1CCCCN1CCN(c2ccc([N+](=O)[O-])cc2)CC1 (stereo not drawn),-80.7%
19,COc1ccc(COc2ccsc2C(=O)Nc2ccc(Cl)c(Cl)c2)cc1,13.6%
20,Oc1ccc(/C=N/Nc2ccc(C(F)(F)F)cn2)cc1,7.84%
21,COc1ccc(C(=O)CCN2CCN(c3ccc(OC)cc3)CC2)cc1,-74.1%
22,COc1ccc(NC(=O)CSc2nc3ccccc3c(=O)n2CCCN2CCOCC2)c(OC)c1,1.25%
23,O=C(CCN1CCN(CC(=O)Nc2ccccc2F)CC1)Nc1ccccc1F,-38.4%

row,Compound,"hERG current change (%, negative = inhibition) at 1uM"
1,COc1cc(OC)cc(C(=O)Nc2ccc3c(c2)OCCO3)c1,7.93%
2,O=C(NC1CCN(Cc2ccccc2Cl)CC1)c1ccccc1,10%
3,CN1CCN(CC(O)COc2ccc(OCC(O)CN3CCN(C)CC3)cc2)CC1 (stereo not drawn),10.2%
4,OC(COc1ccc2c(c1)CCC2)CN1CCN(c2ccccc2F)CC1 (stereo not drawn),5.87%
5,CCCC(=O)Nc1cc(C(=O)O)ccc1Sc1ccc(C)cc1,10.9%
6,Cc1ccc(OCCNC(=O)c2ccc(NC(=O)CC3SC(N4CCCC4)=NC3=O)cc2)cc1 (stereo not drawn),-6.94%
7,Cc1ccc(C(=O)N[C@@H](C)CN2C3=NC[C@H](Cc4ccccc4)N3C[C@H]2Cc2ccc(O)cc2)cc1Br,-68.1%
8,O=C(C[n+]1cccc(NC(=O)c2ccccc2)c1)c1cccc([N+](=O)[O-])c1.[Br-],-39.6%
9,Cc1ccc(NC(=O)COC(=O)CN2C(=O)COc3ccccc32)cc1,13.2%
10,Cc1cc(C(C)(C)C)ccc1OCCOCCN1CCCC1,-0.816%
11,CCOC(=O)CNc1c(-c2ccccc2)nc2ccc(Cl)cn12,-27.6%
12,COCCn1c(=O)c2c(nc3n2CC(C)CN3CCc2ccccc2)n(C)c1=O (stereo not drawn),-9.39%
13,Cc1cccc(OCc2n(CC(=O)OC3CC(C)CCC3C(C)C)c3ccccc3[n+]2C)c1.[Cl-] (stereo not drawn),-12.2%
14,CCCCN(CC)CCNC(=O)c1cn(-c2ccc(Cl)cc2)c(=O)c2ccccc12,-81.6%
15,O=C(NCCN1CCN(C(=O)c2ccc(F)cc2)CC1)c1ccc(F)cc1,-32%
16,COc1ccccc1CCNC(=O)C1CCN(c2nnc(C)c3c(C)n(-c4ccc(C)cc4)nc23)CC1,14.7%
17,Cc1cccc(CSc2ccc3nnc(-c4cccs4)n3n2)c1,5.73%
18,OCCC1CN(Cc2cccn2-c2cccnc2)CCN1CCc1ccccc1 (stereo not drawn),-37.5%
19,Cl.O=C(NCCN1CCCC1)c1ccc(Cl)cc1Cl,16.6%
20,CCN(CC(=O)NCc1ccc(Cl)cc1)C(=O)NCc1ccc(Cl)cc1,-54.1%
21,COc1ccc(C(CNC(=O)CN2C(=O)NC3(CCCC3)C2=O)N(C)C)cc1 (stereo not drawn),13.2%
22,CCOc1ccc2nc(N3CCC(C(=O)N4CCN(C5CCCCC5)CC4)CC3)sc2c1,-8.64%
23,COc1cc(CN2CCCC(C(=O)c3ccc(SC)cc3)C2)cc(Cl)c1O (stereo not drawn),-3.13%

row,Compound,"hERG current change (%, negative = inhibition) at 1uM"
1,CS(=O)(=O)N1CCN(c2ccccc2NC(=O)c2ccc3c(c2)OCCO3)CC1,9.09%
2,CC1(c2ccc([N+](=O)[O-])cc2)Nc2ccccc2S1 (stereo not drawn),10.9%
3,Cc1ccc(N(CC(O)CN2CCCCC2)S(=O)(=O)c2ccccc2)cc1 (stereo not drawn),-68.7%
4,CCN(CC)CCNC(C(=O)Nc1cc(C(F)(F)F)ccc1Cl)c1ccccc1 (stereo not drawn),-85.3%
5,CSc1nc(NCC(C)C)c2c3c(sc2n1)CN(C)CC3,-9.92%
6,Cc1ccc(S(=O)(=O)N2CCN(C(=O)CCC(=O)N3CCc4ccccc43)CC2)cc1,3.11%
7,O=C(CSc1nnc(-c2ccccc2Br)o1)Nc1nncs1,-63.5%
8,COc1cc(/C=N/NC(=S)NCC2CCCO2)cc(OC)c1OC (stereo not drawn),0.431%
9,CCOc1ccc(C(=O)n2cnnc2N)cc1,16.9%
10,CC(C)N(CCNC(=O)COc1ccc2oc3c(c2c1)CCCC3)C(C)C,-52.7%
11,COc1ccc(OC(=O)NCCc2ccccc2)cc1,12.2%
12,Cn1cnnc1SCC(=O)NCc1cccc(C(F)(F)F)c1,24.1%
13,CCN1CCN(C(=O)/C(=C/c2cccs2)NC(=O)c2ccc(C)c(C)c2)CC1,-83.5%
14,O=S(=O)(c1ccccc1Cl)N1CCC(Cc2ccccc2)CC1,13.5%
15,O=C(NCc1ccncc1)C(=O)NCC(c1ccco1)N1CCN(c2ccccc2)CC1 (stereo not drawn),3.03%
16,CCc1ccc(OCC(=O)O/N=C(\N)c2cccnc2)cc1,0.0916%
17,O=c1oc2cc(Oc3ccc(C(F)(F)F)cc3[N+](=O)[O-])ccc2c2c1CCCC2,7.24%
18,COc1ccc(NC(=O)Nc2nnc(-c3ccco3)s2)cc1,12.3%
19,CCN(Cc1ccc(NC(C)=O)cc1)CC1CCCN(CCc2cccc(F)c2)C1 (stereo not drawn),9.42%
20,O=C(O)CC(NC(=O)C12CC3CC(CC(C3)C1)C2)c1cc([N+](=O)[O-])ccc1Cl (stereo not drawn),2.33%
21,O=C1OCCC1Sc1nnc(-c2ccc3c(c2)OCO3)n1-c1ccccc1 (stereo not drawn),4.75%
